Laboratory results from a collection of fitness landscapes (doi:10.1126/science.1257360).
Whole data set: some 140,000 sequences, median “enrichment ratio after two sorts for PhoP signalling” near 0, cut for the highest 2% near 11. Many of the other results were omitted from the sample, so the highest values are more common in it than they were.

B1: PhoQ; a variant is named by its letters at X, in order, P23837 (parent)
chain: MKKLLRLFFPLSLRVRFLLATAAVVLVLSLAYGMVALIGYSVSFDKTTFRLLRGESNLFYTLAKWENNKLHVELPENIDKQSPTMTLIYDENGQLLWAQRDVPWLMKMIQPDWLKSNGFHEIEADVNDTSLLLSGDHSIQQQLQEVREDDDDAEMTHSVAVNVYPATSRMPKLTIVVVDTIPVELKSSYMVWSWFIYVLSANLLLVIPLLWVAAWWSLRPIEALAKEVRELEEHNRELLNPATTRELTSLVRNLNRLLKSERERYDKYRTTLTDLTHSLKTPLXXLQXXLRSLRSEKMSVSDAEPVMLEQISRISQQIGYYLHRASMRGGTLLSRELHPVAPLLDNLTSALNKVYQRKGVNISLDISPEISFVGEQNDFVEVMGNVLDNACKYCLEFVEISARQTDEHLYIVVEDDGPGIPLSKREVIFDRGQRVDTLRPGQGVGLAVAREITEQYEGKIVAGESMLGGARMEVIFGRQHSAPKDE

Variants of: B1
Assay: enrichment ratio after two sorts for PhoP signalling (ratio (wild type AVST 3.29)); higher = more functional
Conditions: with PhoP (E. coli)

| Variant | enrichment ratio |
| --- | --- |
| LHMC | ≤ 0.25 |
| VHGV | ≤ 0.25 |
| KDPY | ≤ 0.25 |
| PSCV | ≤ 0.25 |
| TKKT | ≤ 0.25 |
| TKLT | 15.3 |
| TKFT | ≤ 0.25 |
| KSQT | ≤ 0.25 |
| TKQT | 11.7 |
| TKAT | 14.5 |
| KKLT | ≤ 0.25 |
| KAQT | ≤ 0.25 |
| TKPT | ≤ 0.25 |
| TDYD | ≤ 0.25 |
| WDAF | ≤ 0.25 |
| MEHT | 24.2 |
| YYHT | ≤ 0.25 |
| MMHT | ≤ 0.25 |
| KLHT | ≤ 0.25 |
| TEHT | 27.2 |
| NEHT | ≤ 0.25 |
| MLHT | 11.5 |
| QEHT | 9.94 |
| MRHT | 0.477 |
| NWHY | ≤ 0.25 |
| TYIE | ≤ 0.25 |

| Variant | enrichment ratio |
| --- | --- |
| DLWY | ≤ 0.25 |
| KLWE | ≤ 0.25 |
| KHER | ≤ 0.25 |
| TVFL | ≤ 0.25 |
| LIMQ | ≤ 0.25 |
| NNDM | ≤ 0.25 |
| FCHM | ≤ 0.25 |
| YDSV | ≤ 0.25 |
| ATSV | 12.7 |
| TTSV | 15.8 |
| YTSV | ≤ 0.25 |
| STSV | 9.12 |
| KQSV | ≤ 0.25 |
| SWRT | ≤ 0.25 |
| RRQV | ≤ 0.25 |
| VWEC | ≤ 0.25 |
| TETS | 13.7 |
| TETR | ≤ 0.25 |
| TETD | 2.04 |
| TETK | ≤ 0.25 |
| TETM | 22.4 |
| METE | ≤ 0.25 |
| QETE | ≤ 0.25 |
| TETE | 18.8 |
| TETI | 17.3 |
| TEPM | ≤ 0.25 |

| Variant | enrichment ratio |
| --- | --- |
| TETA | ≤ 0.25 |
| RPDP | ≤ 0.25 |
| MVRG | ≤ 0.25 |
| NTNY | ≤ 0.25 |
| LYEH | ≤ 0.25 |
| IGTK | ≤ 0.25 |
| WQPW | ≤ 0.25 |
| PICS | ≤ 0.25 |
| DNDH | ≤ 0.25 |
| WQRE | ≤ 0.25 |
| LRQP | ≤ 0.25 |
| HPHL | ≤ 0.25 |
| GFYA | ≤ 0.25 |
| DGSI | ≤ 0.25 |
| GYWI | ≤ 0.25 |
| IGSE | ≤ 0.25 |
| METG | 4.62 |
| TETG | 35.8 |
| QETG | ≤ 0.25 |
| SFGG | ≤ 0.25 |
| PIPY | ≤ 0.25 |
| KIVE | ≤ 0.25 |
| EFFM | ≤ 0.25 |
| SCSN | 12.3 |
| KSSN | ≤ 0.25 |
| SQSN | 7.46 |

| Variant | enrichment ratio |
| --- | --- |
| SDSN | ≤ 0.25 |
| KQSN | ≤ 0.25 |
| SSSN | 12.1 |
| SLSN | 8.45 |
| YTSN | ≤ 0.25 |
| SNSN | 12.5 |
| STSN | 11.3 |
| SRSN | ≤ 0.25 |
| NSSN | ≤ 0.25 |
| DMGM | ≤ 0.25 |
| VHGA | ≤ 0.25 |
| FTWC | ≤ 0.25 |
| RPLR | ≤ 0.25 |
| EKAY | ≤ 0.25 |
| FPIV | ≤ 0.25 |
| SGSG | 8.15 |
| SGSN | 13.3 |
| TGSN | 8.1 |
| WDWH | ≤ 0.25 |
| KYSC | ≤ 0.25 |
| SRSH | ≤ 0.25 |
| SENK | ≤ 0.25 |
| DDSC | ≤ 0.25 |
| SETC | 13.2 |
| SESC | 18.4 |
| SESK | 5.02 |

| Variant | enrichment ratio |
| --- | --- |
| SRSQ | ≤ 0.25 |
| SEFC | 10.4 |
| SESH | 13.1 |
| SESQ | 13.9 |
| SQSQ | 8.8 |
| LSYF | 0.698 |
| FERS | ≤ 0.25 |
| FKHR | ≤ 0.25 |
| QKRW | ≤ 0.25 |
| TIRN | ≤ 0.25 |
| KKEL | ≤ 0.25 |
| MLWA | ≤ 0.25 |
| HFVY | ≤ 0.25 |
| GASL | 3.66 |
| SLEC | ≤ 0.25 |
| SETM | 18.3 |
| SETH | 15.6 |
| SETI | 19.9 |
| KYEC | ≤ 0.25 |
| SEEC | 15.4 |
| METM | 4.44 |
| SETA | 10.5 |
| SETW | 3.01 |
| SETK | ≤ 0.25 |
| SETG | 9.95 |
| ICMG | ≤ 0.25 |

| Variant | enrichment ratio |
| --- | --- |
| NYHW | ≤ 0.25 |
| EGMK | ≤ 0.25 |
| SVFE | ≤ 0.25 |
| PKCE | ≤ 0.25 |
| LWIA | ≤ 0.25 |
| VVHK | ≤ 0.25 |
| PWSL | ≤ 0.25 |
| YMEP | ≤ 0.25 |
| SETD | ≤ 0.25 |
| SEMH | 19.3 |
| SASK | ≤ 0.25 |
| STMH | 8.42 |
| SANH | ≤ 0.25 |
| SASH | 12.2 |
| SETE | 5.75 |
| KYMH | ≤ 0.25 |
| SETS | 12 |
| DGLS | ≤ 0.25 |
| FPTK | ≤ 0.25 |
| DPHW | ≤ 0.25 |
| WDVW | ≤ 0.25 |
| QFAR | ≤ 0.25 |
| VVQA | ≤ 0.25 |
